Assay results as given in PubChem BioAssay (NCATS).
Several values for one entry are separate records, joined by “and”; a condition that tells them apart may be missing. Identical values can stand only once. Records with an inconclusive call do not appear. Activity calls are given as the source filed them. Unless noted, the call rests on the fitted dose curve; in most records, active means well fitted curve in the direction sought with a large enough effect; inconclusive means small, poorly fitted or top-dose-only effect, or another doubt; inactive means no such curve, though single readings can be large; an effect the other way counts as inactive or inconclusive.

Tests used:
[1] = Cell Viability - Jurkat (AID 426;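 active means dose-dependent loss of cell ATP signal giving a full or clear fitted curve, ranked by lower potency value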;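 further: potency means the concentration at half of the fitted maximal effect; cells exposed to compound for 40 hours at 37 °C before ATP read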); conditions: qHTS
Summary of the method: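 Seed 5000 Jurkat E6-1 cells/well; add compound; incubate 40 hr at 37 °C; add CellTiter-Glo; wait 20 min at room temperature; read luminescence. Fit concentration-response with Hill equation for AC50.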

[2] = Cell Viability - Hek293 (AID 427;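 active means compounds whose dose-response curve shows a full or clear partial loss of cell viability, called from curve shape rather than a numeric limit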;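 further: potency means the concentration at half of the fitted maximal effect; cells exposed to compound for 40 hours at 37 °C before reading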); conditions: qHTS
Summary of the method: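 Luminescent ATP read-out (CellTiter-Glo, 20 min RT) after 40 hr compound exposure at 37 °C in complete medium. Signal normalized to DMSO (basal) and 100 uM tamoxifen (100% inhibition); concentration-response fitted with the standard Hill equation to give AC50.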

[3] = Cellular Toxicity (caspase-3) Jurkat (AID 655); conditions: Jurkat caspase-3 activation, luminescence; caspase-3 activation: at 92.2 µM (top of the series), DMSO = 0%, tamoxifen = 100%;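 further: cells exposed to compound for 16 h at 37 °C before reading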
Summary of the method: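 Luminescent Caspase-Glo 3/7 read-out (20 min, room temperature) after 16 h compound treatment at 37 C of 5000 Jurkat cells per well. AC50 derived by Hill-equation fitting, scaled between DMSO basal and 100 uM tamoxifen stimulation.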

[4] = Cellular Toxicity (caspase-3) BJ (AID 658); conditions: BJ fibroblasts, luminescence; Potency: caspase-3 activation; series mostly up to 91.7 µM;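 further: 0% = DMSO basal and 100% = 10 µM staurosporine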
Summary of the method: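 Luminescent aminoluciferin-substrate cleavage reports caspase 3/7 activity in normal human BJ fibroblasts after 16 hr compound exposure at 37 °C. Normalized to DMSO (basal) and 10 uM staurosporine (100%); AC50 from Hill fit of concentration-response.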

[5] = Cell Viability - LYMP1-002 - Assay at 24 hr (AID 993); conditions: LYMP1-002 lymphoblastoid cells viability; series mostly up to 92.2 µM; further: on the % scale 0 is the no-effect control and ±100 the full control effect
Summary of the method: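 qHTS, LYMP1-002 lymphoblastoid, 24 h cpd, 37 C, CellTiter-Glo ATP luminescence; AC50 via Hill eq.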

[6] = target: Estrogen receptor (Homo sapiens) (UniProt P03372); assay: qHTS assay for small molecule antagonists of estrogen receptor alpha signaling (AID 588513; active means well fitted curve in the direction sought with a large enough effect in the signal ratio, with a control signal flat, not every such curve was filed as active; the % refers to the signal ratio; further: on the % scale 0 is the no-effect control and ±100 the full control effect); conditions: ER-alpha-UAS-bla HEK293, beta-lactamase ratio, antagonist mode; series mostly up to 76.9 µM
Summary of the method: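 Antagonist mode: inhibition of 0.5 nM 17-beta-estradiol-driven beta-lactamase reporter in HEK 293 ER-alpha-UAS-bla cells, 18 h at 37C, CCF4 readout after 2 h at RT. Normalised to estradiol and DMSO; titration fitted to Hill.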

[7] = target: Peroxisome proliferator-activated receptor gamma (Homo sapiens) (UniProt P37231); assay: qHTS assay for small molecule agonists of peroxisome proliferator-activated receptor gamma signaling (AID 588536; active means well fitted curve in the direction sought with a large enough effect in the signal ratio, with a control signal flat, not every such curve was filed as active; the % refers to the signal ratio;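 further: 0% = DMSO basal wells and 100% = rosiglitazone at 2 µM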); conditions: HEK293 PPARg-UAS-bla, beta-lactamase ratio, 16 h, percent of rosiglitazone response, DMSO as zero; series mostly up to 76.7 µM
Summary of the method: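 PPAR-gamma-UAS-bla HEK293 cells in medium with 1% charcoal/dextran-treated FBS were exposed to compounds for 16 h at 37 C. Beta-lactamase activity was read with CCF4 substrate (405 nm excitation, 460/530 nm emission).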

[8] = target: Vitamin D3 receptor (Homo sapiens) (UniProt P11473); assay: qHTS assay for small molecule agonists of vitamin D receptor signaling (AID 588543; calls by dose curve;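 further: 0% = DMSO basal and 100% = reference agonist control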); conditions: HEK293T VDR-UAS-bla, beta-lactamase ratio, 16 h; series mostly up to 76.8 µM
Summary of the method: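 Agonist-mode beta-lactamase reporter: HEK293T VDR-UAS-bla cells in charcoal-stripped 2% FBS, compound series 16 h 37 C, CCF4 2 h RT. EC50 from Hill fit, scaled against DMSO and 50 nM calcitriol control.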

[9] = target: Voltage-gated inwardly rectifying potassium channel KCNH2 (Homo sapiens) (UniProt Q12809); assay: qHTS Assay for Small Molecule Inhibitors of the Human hERG Channel Activity (AID 588834); conditions: U2OS BacMam hERG, FluxOR thallium flux fluorescence; series mostly up to 92.2 µM;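 further: top concentration of the series differs between compounds; on the % scale 0 is the no-effect control and ±100 the full control effect; lower thallium flux fluorescence means stronger hERG block; nearly all actives have a fitted effect of over 50% in size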
Summary of the method: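 Kinetic FDSS fluorescence; U2OS + hERG BacMam (~100 virus particles/cell); FluxOR Tl+ flux; ~10 min cpd; AC50 (Hill).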

[10] = qHTS assay for small molecule agonists of the antioxidant response element (ARE) signaling pathway (AID 651741; active means well fitted activation curve with a large enough effect in the signal ratio; the % refers to the signal ratio; further: potency means the concentration at half of the fitted maximal effect; on activation: % of control where 0% means no effect); conditions: HepG2 ARE-bla reporter, beta-lactamase FRET ratio, 16 h; series mostly up to 96 µM
Summary of the method: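 ARE-bla HepG2 cells (beta-lactamase reporter under ARE control) were plated at 2,000 cells/well, preincubated 5 h at 37 C/5% CO2, then treated with DMSO-dissolved compounds for 16 h at 37 C; LiveBLAzer B/G FRET substrate added, fluorescence read after 2 h at room temperature.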

[11] = qHTS assay for small molecule activators of the p53 signaling pathway (AID 651743; active means well fitted activation curve with a large enough effect in the signal ratio, not every such curve was filed as active; the % refers to the signal ratio; further: % of control where 0% means no effect); conditions: HCT-116 p53RE-bla, beta-lactamase FRET ratio, 16 h; activation: hits give high values
Summary of the method: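 p53RE-bla HCT-116 cells with a stably integrated beta-lactamase reporter under p53 response elements were plated, rested 5 hours at 37 C/5% CO2, then exposed to compounds in DMSO for 16 hours at 37 C. LiveBLAzer B/G FRET substrate was read after 2 hours at room temperature.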

[12] = qHTS assay for small molecule activators of the nuclear factor-kappa B (NF-kB) signaling pathway (AID 651749; active means well fitted activation curve with a large enough effect in the signal ratio; the % refers to the signal ratio; further: % of control where 0% means no effect); conditions: NF-kB-bla ME-180 cells, beta-lactamase FRET ratio, 16 h; hits give high values
Summary of the method: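 ME-180 cells stably carrying a beta-lactamase reporter under an NF-kB response element were exposed to compound or DMSO vehicle for 16 hr at 37C, 5% CO2. Pathway activation was read by FRET, since reporter expression disrupts FRET.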

[13] = target: Tumor necrosis factor (Homo sapiens) (UniProt P01375); assay: qHTS assay to identify small molecules that stimulate Tumor Necrosis Factor-alpha (TNF-alpha) secretion (AID 651757; active means well fitted curve in the direction sought with a large enough effect in the signal ratio; the % refers to the signal ratio; further: 0% is about no effect); conditions: Human cells, HTRF 665/615 ratio; series mostly up to 92.2 µM
Summary of the method: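 Secreted TNF-alpha from compound-treated THP-1 cells (17 hrs, 37 C) was quantified with a homogeneous time-resolved fluorescence antibody assay.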

[14] = target: Nuclear receptor ROR-gamma (Homo sapiens) (UniProt P51449); assay: qHTS assay for small molecule antagonists of the retinoid-related orphan receptor gamma (ROR-gamma) signaling pathway (AID 651802); conditions: ROR-gamma antagonist cell reporter assay; series mostly up to 92.2 µM;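 further: CHO cells with doxycycline-induced ROR-gamma expression; on the % scale 0 is the no-effect control and ±100 the full control effect; nearly all actives have a fitted effect of over 60% in size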
Summary of the method: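 Antagonism is scored as a fall in luminescence from a RORE-luciferase reporter in CHO cells expressing ROR under a TET-inducible promoter, measured 16hr after doxycycline induction in the presence of compound.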

[15] = qHTS assay for small molecule antagonists of the retinoid-related orphan receptor gamma (ROR-gamma) signaling pathway - cell viability counter screen (AID 720652; active means well fitted curve in the direction sought with a large enough effect in the repeat runs; an effect the other way counts as inactive or inconclusive;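 further: CHO reporter cells with doxycycline-induced ROR-gamma expression; compound exposure lasted 16 hr before ATP read; on the % scale 0 is the no-effect control and ±100 the full control effect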); conditions: RORgamma reporter cell line viability counter screen; series mostly up to 92.2 µM
Summary of the method: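 Cytotoxicity is quantified via intracellular ATP (CellTiter-Glo luminescence) in doxycycline-induced CHO ROR response element-luciferase reporter cells treated with compound for 16 hr at 37 C, 5% CO2.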

[16] = qHTS assay for small molecule activators of the human pregnane X receptor (PXR) signaling pathway (AID 720659; call rule not given here; further: 0% is about no effect); conditions: DPX-2 HepG2 CYP3A4-luciferase, 24 h; series mostly up to 92.3 µM
[17] = Cellular Toxicity (caspase-3) Hek293 (AID 664); conditions: HEK293 caspase-3 activation, DMSO = 0%, 100 µM tamoxifen = 100%; at 92.2 µM (top of the series);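 further: cells exposed to compound for 16 h at 37 °C before readout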
Summary of the method: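 Activation of caspase-3/7 is measured as increased luminescence from cleaved peptide-aminoluciferin substrate in HEK293 cells treated 16 hours at 37 °C. AC50 values come from Hill-equation fits of concentration-response data.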

[18] = target: Cytochrome P450 3A4 (Homo sapiens) (UniProt P08684); assay: qHTS Assay for Inhibitors and Substrates of Cytochrome P450 3A4 (AID 884); conditions: recombinant CYP3A4, Luciferin-PPXE luminescence; series mostly up to 57.1 µM; further: on the % scale 0 is the no-effect control and ±100 the full control effect; nearly all actives have a fitted effect of over 50% in size
Summary of the method: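 20 nM human CYP3A4 with 25 uM Luciferin-PPXE (at KM) in 200 mM KPO4, preincubated 10 min with compound; NADPH regeneration started a 60 min RT reaction. Luciferin detected by luminescence, normalized to 57 uM ketoconazole as full inhibition.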

[19] = Cell Viability - LYMP1-002 - Assay at 16 hr (AID 948); conditions: LYMP1-002 lymphoblastoid cell viability; series mostly up to 92.2 µM;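 further: 0% = DMSO alone and full effect = 92 µM tetraoctylammonium bromide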
Summary of the method: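 ATP luminescence (CellTiter-Glo) was measured after 16 hr compound exposure at 37 C of 2500 lymphoblastoid LYMP1-002 cells per well. Concentration-response curves were fitted with the Hill equation to give AC50.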

[20] = Cell Viability - LYMP2-003 (AID 965); conditions: LYMP2-003 lymphoblastoid cell viability; series mostly up to 92.2 µM;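 further: cells exposed to compounds for 24 h before reading; 0% = DMSO only and full effect = 92 µM tetraoctylammonium bromide; nearly all actives have a fitted effect of over 50% in size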
Summary of the method: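 CellTiter-Glo luminescence quantified ATP loss after 24 h compound treatment of LYMP2-003 lymphoblastoid cells at 37 C. Titration series were fitted with the standard Hill equation to give AC50.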

Vitamin D3 receptor (Homo sapiens), sequence (P11473 whole entry, looked up): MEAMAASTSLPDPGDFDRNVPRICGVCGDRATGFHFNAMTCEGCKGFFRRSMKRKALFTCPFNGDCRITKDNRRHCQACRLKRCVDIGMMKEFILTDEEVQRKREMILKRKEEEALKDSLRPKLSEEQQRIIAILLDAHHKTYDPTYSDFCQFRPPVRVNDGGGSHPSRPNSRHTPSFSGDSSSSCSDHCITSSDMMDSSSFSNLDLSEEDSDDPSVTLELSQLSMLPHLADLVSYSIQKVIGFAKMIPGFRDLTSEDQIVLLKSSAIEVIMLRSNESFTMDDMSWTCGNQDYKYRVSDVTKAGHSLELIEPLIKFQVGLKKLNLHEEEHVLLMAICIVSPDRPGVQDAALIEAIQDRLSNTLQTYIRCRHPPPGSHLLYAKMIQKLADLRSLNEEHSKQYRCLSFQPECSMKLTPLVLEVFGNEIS
Cytochrome P450 3A4 (Homo sapiens), sequence (P08684 whole entry, looked up): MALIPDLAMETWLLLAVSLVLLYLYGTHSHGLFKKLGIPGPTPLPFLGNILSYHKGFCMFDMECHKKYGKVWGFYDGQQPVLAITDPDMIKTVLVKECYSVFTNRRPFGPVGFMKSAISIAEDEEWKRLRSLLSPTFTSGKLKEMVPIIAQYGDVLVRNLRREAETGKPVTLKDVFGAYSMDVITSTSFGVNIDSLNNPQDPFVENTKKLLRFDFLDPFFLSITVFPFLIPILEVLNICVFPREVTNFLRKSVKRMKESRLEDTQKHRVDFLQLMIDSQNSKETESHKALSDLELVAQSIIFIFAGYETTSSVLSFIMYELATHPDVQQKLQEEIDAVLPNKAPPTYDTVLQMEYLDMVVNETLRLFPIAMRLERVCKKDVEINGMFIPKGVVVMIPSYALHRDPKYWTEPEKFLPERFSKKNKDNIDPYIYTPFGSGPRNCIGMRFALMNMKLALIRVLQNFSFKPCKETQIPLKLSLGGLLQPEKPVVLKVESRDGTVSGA
Estrogen receptor (Homo sapiens), sequence (P03372 whole entry, looked up): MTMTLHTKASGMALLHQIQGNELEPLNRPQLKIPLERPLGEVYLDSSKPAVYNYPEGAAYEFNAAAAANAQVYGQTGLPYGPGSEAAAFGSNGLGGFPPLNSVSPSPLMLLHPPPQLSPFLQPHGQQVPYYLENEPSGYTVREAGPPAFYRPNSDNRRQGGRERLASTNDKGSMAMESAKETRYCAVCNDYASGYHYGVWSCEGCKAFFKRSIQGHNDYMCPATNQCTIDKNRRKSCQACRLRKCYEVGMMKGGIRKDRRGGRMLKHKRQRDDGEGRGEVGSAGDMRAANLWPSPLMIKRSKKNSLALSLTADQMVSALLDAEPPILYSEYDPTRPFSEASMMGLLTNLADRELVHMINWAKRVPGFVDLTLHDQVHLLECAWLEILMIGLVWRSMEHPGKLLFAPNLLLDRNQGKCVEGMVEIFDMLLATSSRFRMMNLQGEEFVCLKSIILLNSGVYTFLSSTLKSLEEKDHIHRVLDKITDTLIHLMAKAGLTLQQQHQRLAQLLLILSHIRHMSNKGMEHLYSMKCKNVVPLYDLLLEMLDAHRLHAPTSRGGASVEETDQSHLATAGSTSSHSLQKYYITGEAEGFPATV
Peroxisome proliferator-activated receptor gamma (Homo sapiens), sequence (P37231 whole entry, looked up): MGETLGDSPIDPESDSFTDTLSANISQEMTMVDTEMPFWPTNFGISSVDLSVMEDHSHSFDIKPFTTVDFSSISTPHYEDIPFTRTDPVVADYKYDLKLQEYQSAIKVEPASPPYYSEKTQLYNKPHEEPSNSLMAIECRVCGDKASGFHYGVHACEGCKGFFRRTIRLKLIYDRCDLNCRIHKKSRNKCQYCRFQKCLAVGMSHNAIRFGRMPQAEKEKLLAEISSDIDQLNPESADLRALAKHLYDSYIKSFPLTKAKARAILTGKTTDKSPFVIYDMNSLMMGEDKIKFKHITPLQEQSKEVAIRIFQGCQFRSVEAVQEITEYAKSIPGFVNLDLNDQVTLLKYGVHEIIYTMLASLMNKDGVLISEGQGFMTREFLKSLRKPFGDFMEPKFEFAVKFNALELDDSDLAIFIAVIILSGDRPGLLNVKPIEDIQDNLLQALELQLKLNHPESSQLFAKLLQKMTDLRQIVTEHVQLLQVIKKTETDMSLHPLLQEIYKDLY
Nuclear receptor ROR-gamma (Homo sapiens), sequence (P51449 whole entry, looked up): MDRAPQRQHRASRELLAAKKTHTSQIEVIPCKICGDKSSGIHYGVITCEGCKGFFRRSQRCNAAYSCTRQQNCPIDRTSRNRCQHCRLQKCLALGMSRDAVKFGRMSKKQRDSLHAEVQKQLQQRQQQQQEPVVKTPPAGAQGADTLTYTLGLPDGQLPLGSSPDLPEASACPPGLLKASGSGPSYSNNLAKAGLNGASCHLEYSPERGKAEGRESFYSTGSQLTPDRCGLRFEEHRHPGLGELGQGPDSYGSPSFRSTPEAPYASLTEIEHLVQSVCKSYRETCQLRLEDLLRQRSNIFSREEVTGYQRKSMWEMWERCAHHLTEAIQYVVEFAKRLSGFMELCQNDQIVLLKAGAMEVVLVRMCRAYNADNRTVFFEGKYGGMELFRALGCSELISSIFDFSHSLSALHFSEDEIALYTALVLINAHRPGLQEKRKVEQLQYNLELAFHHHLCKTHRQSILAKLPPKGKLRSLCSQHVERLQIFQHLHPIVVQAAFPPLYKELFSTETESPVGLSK
Tumor necrosis factor (Homo sapiens), sequence (P01375 whole entry, looked up): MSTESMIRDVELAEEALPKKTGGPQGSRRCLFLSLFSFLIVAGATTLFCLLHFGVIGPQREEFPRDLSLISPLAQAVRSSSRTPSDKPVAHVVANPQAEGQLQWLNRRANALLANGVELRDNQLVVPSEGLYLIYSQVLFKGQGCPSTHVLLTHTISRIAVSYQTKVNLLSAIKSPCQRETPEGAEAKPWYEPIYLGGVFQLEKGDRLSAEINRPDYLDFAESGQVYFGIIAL
Voltage-gated inwardly rectifying potassium channel KCNH2 (Homo sapiens), sequence (Q12809 whole entry, looked up): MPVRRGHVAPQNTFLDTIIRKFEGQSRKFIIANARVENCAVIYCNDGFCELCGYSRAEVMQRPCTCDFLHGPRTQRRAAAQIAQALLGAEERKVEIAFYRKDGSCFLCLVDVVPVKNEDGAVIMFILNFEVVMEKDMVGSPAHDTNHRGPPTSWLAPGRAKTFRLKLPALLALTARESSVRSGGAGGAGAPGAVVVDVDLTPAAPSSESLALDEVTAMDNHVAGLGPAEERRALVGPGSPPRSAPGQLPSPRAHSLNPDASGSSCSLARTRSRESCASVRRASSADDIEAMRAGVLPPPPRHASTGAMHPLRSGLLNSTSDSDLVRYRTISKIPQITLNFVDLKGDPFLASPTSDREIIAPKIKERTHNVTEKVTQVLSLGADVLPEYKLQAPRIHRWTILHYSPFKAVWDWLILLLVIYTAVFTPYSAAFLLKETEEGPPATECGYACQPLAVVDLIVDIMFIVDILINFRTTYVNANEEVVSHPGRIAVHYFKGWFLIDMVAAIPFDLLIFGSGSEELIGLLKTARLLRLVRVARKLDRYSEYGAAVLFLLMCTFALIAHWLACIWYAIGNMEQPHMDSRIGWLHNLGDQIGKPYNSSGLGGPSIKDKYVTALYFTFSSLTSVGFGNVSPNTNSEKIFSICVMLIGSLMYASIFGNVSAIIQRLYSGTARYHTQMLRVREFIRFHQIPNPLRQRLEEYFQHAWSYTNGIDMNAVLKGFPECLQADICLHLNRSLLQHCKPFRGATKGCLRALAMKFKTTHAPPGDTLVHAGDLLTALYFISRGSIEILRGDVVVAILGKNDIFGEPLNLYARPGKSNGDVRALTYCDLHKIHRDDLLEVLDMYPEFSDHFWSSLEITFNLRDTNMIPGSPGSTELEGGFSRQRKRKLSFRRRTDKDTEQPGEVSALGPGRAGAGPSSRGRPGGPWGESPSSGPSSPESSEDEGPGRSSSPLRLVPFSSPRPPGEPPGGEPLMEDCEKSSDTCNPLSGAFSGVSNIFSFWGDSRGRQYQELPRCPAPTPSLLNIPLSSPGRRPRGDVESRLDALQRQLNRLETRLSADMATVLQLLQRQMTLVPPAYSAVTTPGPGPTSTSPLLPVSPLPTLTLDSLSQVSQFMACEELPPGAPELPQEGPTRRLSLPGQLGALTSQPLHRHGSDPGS

CCNC(=S)NCC
inactive: Potency [1] > 92 µM | Potency [2] > 92 µM | Potency [3] | Potency [4] | Potency [5] | outcome [6] | outcome [7] | Potency [8] | Potency [9] | Potency [10] | activation [11] -0.196% | activation [12] 0.201% | Potency [13] | Potency [14] | Potency [15] | outcome [16]

O=[N+]([O-])c1cccc(I)c1
inactive: Potency [1] > 92 µM | Potency [2] > 92 µM | Potency [4] | caspase-3 activation [17] -1.61% | Potency [18] | Potency [5] | outcome [6] | outcome [7] | Potency [8] | Potency [9] | Potency [10] | activation [11] -3.48% | activation [12] -0.0255% | Potency [13] | Potency [14] | Potency [15] | outcome [16]

c1cc2c3c(c1)ccc1cccc(c13)C2
inactive: Potency [1] > 92 µM | Potency [2] > 92 µM | Potency [4] | Potency [19] | Potency [20] | Potency [5] | Potency [8] | Potency [9] | activation [11] -4.21% | activation [12] -2.58% | Potency [13] | Potency [14] | Potency [15] | outcome [16]

C/C(Cl)=C/CCl
inactive: Potency [1] > 92 µM | Potency [2] > 92 µM | caspase-3 activation [17] -0.884% | Potency [18] | Potency [20] | Potency [5] | outcome [6] | outcome [7] | Potency [9] | activation [11] -4.9% | Potency [13] | Potency [14] | Potency [15] | outcome [16]

C1CCCNCC1
inactive: Potency [1] > 92 µM | Potency [2] > 92 µM | Potency [3] | caspase-3 activation [17] 2.08% | Potency [18] | Potency [5] | outcome [6] | outcome [7] | Potency [9] | Potency [10] | Potency [13] | Potency [14] | Potency [15] | outcome [16]

CC(=O)OC1CC(C)OC(C)O1 (stereo not drawn)
inactive: Potency [1] > 92 µM | Potency [2] > 92 µM | Potency [4] | Potency [18] | Potency [20] | Potency [5] | outcome [7] | Potency [9] | activation [12] -0.185% and -2.01% | Potency [13] | Potency [14] | Potency [15] | outcome [16]
active: Potency [10] 61.1 µM

OCC(CBr)(CBr)CBr
inactive: Potency [1] > 92 µM | Potency [2] > 92 µM | Potency [19] | Potency [20] | Potency [5] | outcome [6] | outcome [7] | Potency [8] | Potency [9] | Potency [10] | activation [11] 0.524% | activation [12] 0.264% | Potency [13] | Potency [15]
